The campaign covered roughly 310,000 compounds. About 14,000 (4.5%) showed an effect of 50% or more. Effects have a minus sign here. This excerpt belongs to a sample that is enriched for strong results.
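Further: peak tail current of the secondary pulse compared with the same well before compound.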

Sequence of human ether-à-go-go-related gene (hERG) potassium channel (Q12809 whole entry, looked up): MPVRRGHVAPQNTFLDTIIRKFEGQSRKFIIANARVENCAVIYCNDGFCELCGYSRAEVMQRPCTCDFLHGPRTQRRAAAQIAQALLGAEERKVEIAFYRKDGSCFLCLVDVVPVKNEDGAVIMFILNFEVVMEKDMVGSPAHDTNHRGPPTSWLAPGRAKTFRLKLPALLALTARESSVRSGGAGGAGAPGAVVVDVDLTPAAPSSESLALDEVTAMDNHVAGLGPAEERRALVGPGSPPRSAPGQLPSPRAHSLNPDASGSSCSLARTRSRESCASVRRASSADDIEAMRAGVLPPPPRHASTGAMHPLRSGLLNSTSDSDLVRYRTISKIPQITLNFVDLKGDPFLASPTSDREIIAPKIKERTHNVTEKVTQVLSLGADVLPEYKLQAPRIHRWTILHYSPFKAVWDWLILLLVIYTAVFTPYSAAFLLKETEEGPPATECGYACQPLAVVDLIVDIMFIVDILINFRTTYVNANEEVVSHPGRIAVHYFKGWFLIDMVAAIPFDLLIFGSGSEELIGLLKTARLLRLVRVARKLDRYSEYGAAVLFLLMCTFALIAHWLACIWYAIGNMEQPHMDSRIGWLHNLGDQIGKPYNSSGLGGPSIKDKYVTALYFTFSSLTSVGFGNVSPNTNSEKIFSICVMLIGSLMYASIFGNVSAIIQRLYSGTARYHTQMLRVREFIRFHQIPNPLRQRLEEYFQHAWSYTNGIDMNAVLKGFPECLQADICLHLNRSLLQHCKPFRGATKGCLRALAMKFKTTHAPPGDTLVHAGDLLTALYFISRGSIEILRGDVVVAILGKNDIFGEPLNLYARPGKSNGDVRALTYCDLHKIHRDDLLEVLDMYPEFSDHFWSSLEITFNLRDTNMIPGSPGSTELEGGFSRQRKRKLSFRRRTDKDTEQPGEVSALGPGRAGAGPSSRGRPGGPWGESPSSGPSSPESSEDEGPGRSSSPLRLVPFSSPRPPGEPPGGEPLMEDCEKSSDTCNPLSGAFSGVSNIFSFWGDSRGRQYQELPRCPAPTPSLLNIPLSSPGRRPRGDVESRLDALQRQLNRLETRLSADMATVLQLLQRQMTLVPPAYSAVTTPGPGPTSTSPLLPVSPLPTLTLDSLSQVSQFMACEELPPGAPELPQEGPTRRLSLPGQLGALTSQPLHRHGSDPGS

This test addresses human ether-à-go-go-related gene (hERG) potassium channel (human, UniProt Q12809). Kind of test: primary screen, population patch clamp on CHO cells stably expressing hERG; higher = less effect of the substance.
In the case of `CCn1c2ccccc2c2nnc(SCC(=O)N(C)C3CCS(=O)(=O)C3)nc21` (stereo not shown), the “hERG current change (%, negative = inhibition) at 10uM” value turned out to be -21%. Take `CCN(CC)c1nc(N)c([N+](=O)[O-])c(NCCO)n1`: the “hERG current change (%, negative = inhibition) at 10uM” value was 12.1%.

Take `CC1CCCCN1C(=O)NC1CC(=O)N(c2ccc3c(c2)OCCO3)C1` (stereo not shown): the “hERG current change (%, negative = inhibition) at 10uM” value is 5.7%.

`CSc1ccccc1NC(=O)CN(C1CCCCC1)S(C)(=O)=O`: the “hERG current change (%, negative = inhibition) at 10uM” value was -1.49%. The same measure for `O=C1CC2(CCN(S(=O)(=O)c3ccccc3F)CC2)Oc2ccccc21`: -84.6%; for `CN(Cc1ccccn1)C(=O)C1CCC(=O)N(CCc2ccc(Cl)cc2)C1` (stereo not shown): -53.1%; for `COc1cc(C2c3c(-c4ccccc4)n[nH]c3C(=O)N2c2ccc(C(=O)O)cc2)ccc1O` (stereo not shown): 8.38%. For `COc1ccccc1CN1CCN(Cc2nc(-c3cccs3)no2)CC1`, the “hERG current change (%, negative = inhibition) at 10uM” value was -42.8%. Turning to `CCCS(=O)(=O)N1CCCC(C(=O)NCCc2ccccc2)C1` (stereo not shown), the “hERG current change (%, negative = inhibition) at 10uM” value is -1.02%. As for `CC1CN(CCOCCSc2ccc(Cl)cc2)CC(C)O1.O=C(O)C(=O)O` (stereo not shown), the “hERG current change (%, negative = inhibition) at 10uM” value is given as -23.3%. Regarding `COc1ccc(OC)c(N(CC(=O)NCC2CCCO2)S(=O)(=O)c2ccccc2)c1` (stereo not shown), the “hERG current change (%, negative = inhibition) at 10uM” value is on record as 8.03%. Regarding `C/C(=N\NC(=O)c1cccc(Br)c1)c1ccc(Br)cc1`, the “hERG current change (%, negative = inhibition) at 10uM” value is reported as 16%. Consider `CCN1CCN(CCNC(=O)C2CCN(Cc3nc(-c4ccc(Cl)cc4)oc3C)CC2)CC1`, for which the “hERG current change (%, negative = inhibition) at 10uM” value is 1.11%.

Consider `CS(=O)(=O)Nc1ccc(C2=NN(S(=O)(=O)c3ccc(F)cc3)C(c3ccco3)C2)cc1` (stereo not shown), for which the “hERG current change (%, negative = inhibition) at 10uM” value is reported as -70.2%.

Take `Cc1cccn2c(=O)c3cc(C#N)c(=NC(=O)c4ccco4)n(Cc4ccco4)c3nc12`: the “hERG current change (%, negative = inhibition) at 10uM” value is on record as -55.4%. On to `COc1cccc(/C=C2\SC(=O)NC2=O)c1OCc1ccc(C(=O)O)cc1`, for which the “hERG current change (%, negative = inhibition) at 10uM” value was determined as 9.69%. The same measure for `O=C(CN1CCOCC1)N/N=C/C=C/c1ccccc1`: -26.3%; for `CSc1ccc(CNC(=O)C2Cc3cc(S(=O)(=O)N4CCCCC4)ccc3N2C(C)=O)cc1` (stereo not shown): -57.1%. With `CCC1CCCCN1CCCNC(=O)c1ccc(/C=C2/Sc3ccccc3NC2=O)cc1` (stereo not shown), the “hERG current change (%, negative = inhibition) at 10uM” value was -76.9%. Take `Cc1ccc(N2CCCn3c2cc(C)c(C#N)c3=O)cc1C`: the “hERG current change (%, negative = inhibition) at 10uM” value is reported as -21.4%.

On to `COc1cccc(OC)c1OC(=O)/C=C/c1ccc(C)o1`, for which the “hERG current change (%, negative = inhibition) at 10uM” value is recorded as 6.2%. For `C#CCOCCOCCOCCNc1nc(N2CCOCC2)nc(N2CCN(C(=O)[C@H]([C@@H](C)CC)n3cc(CCC[NH+]=C(N)N)nn3)CC2)n1.[Cl-]`, the “hERG current change (%, negative = inhibition) at 10uM” value was -0.117%. For `O=C(Cc1ccccc1)N1CCC(C(=O)N2CCN(c3ccc(F)cc3)CC2)CC1`, the “hERG current change (%, negative = inhibition) at 10uM” value is on record as -56.6%. On to `O=c1c2ccccc2c2ccccc2c(=O)n1CC1CCCO1` (stereo not shown), for which the “hERG current change (%, negative = inhibition) at 10uM” value was -14.4%. Consider `CCN1CC(CN(C)Cc2nc(-c3cccs3)no2)CC1=O` (stereo not shown), for which the “hERG current change (%, negative = inhibition) at 10uM” value is listed as 3.65%. Consider `CCN(CC)S(=O)(=O)c1ccc(N2CCN(CCO)CC2)nc1`, for which the “hERG current change (%, negative = inhibition) at 10uM” value is -3.97%. As for `Cc1ccc(NC(=S)Nc2nc(CC(=O)Nc3ccccc3)cs2)cc1`, the “hERG current change (%, negative = inhibition) at 10uM” value was determined as 13%. Turning to `CC1Cc2ccccc2N1C(=O)COC(=O)c1ccc(Br)o1` (stereo not shown), the “hERG current change (%, negative = inhibition) at 10uM” value is on record as 8.05%. With `Cc1cc(Cl)ccc1OCC(=O)N/N=C1\CCCc2ccccc21`, the “hERG current change (%, negative = inhibition) at 10uM” value is on record as -0.309%.

Turning to `Cc1cccc(C)c1-n1nnnc1C1(Nc2ccccc2)CCCCC1`, the “hERG current change (%, negative = inhibition) at 10uM” value was -4.36%. For the molecule `CCCCOc1ccc(NC(=O)CN2CCN(CC)CC2)cc1.Cl`, the “hERG current change (%, negative = inhibition) at 10uM” value is reported as -15.9%. As for `CCCCc1c(O)nc(SCCN(C)C)n(-c2ccccc2)c1=O`, the “hERG current change (%, negative = inhibition) at 10uM” value amounted to 10.1%. With `CCCc1cc(N2CCCC2)n2nc(C)c(-c3ccccc3)c2n1`, the “hERG current change (%, negative = inhibition) at 10uM” value is on record as 8.36%. For `CN1CCN(CC(O)COc2ccc(Cl)cc2)CC1.Cl` (stereo not shown), the “hERG current change (%, negative = inhibition) at 10uM” value came out at -12.5%. Regarding `Br.CCCCCCCCCn1c2c(c(=N)c3c1CCC3)CCC2`, the “hERG current change (%, negative = inhibition) at 10uM” value is listed as -74.1%.

Consider `COc1cccc(N2CCN(C(=O)c3ccc(CS(=O)Cc4ccc(Cl)cc4)o3)CC2)c1` (stereo not shown), for which the “hERG current change (%, negative = inhibition) at 10uM” value worked out at -41.8%. For `CCOC(=O)C1CCCN(C(=O)/C=C/c2ccccc2[N+](=O)[O-])C1` (stereo not shown), the “hERG current change (%, negative = inhibition) at 10uM” value is recorded as -12.6%. Consider `COc1cc(/C=N/NC(=O)c2ccncc2)ccc1OC(=O)c1ccccc1Cl`, for which the “hERG current change (%, negative = inhibition) at 10uM” value is listed as -50.8%.

Regarding `Cn1c(NCc2cccc(Br)c2)nc2ccccc21`, the “hERG current change (%, negative = inhibition) at 10uM” value is -22.2%. `O=C1CCc2cc(S(=O)(=O)NC3CCCCC3)cc3c2N1CC3`: the “hERG current change (%, negative = inhibition) at 10uM” value came out at 1.44%. Regarding `CCC1Sc2ccccc2N(CC(=O)NC2CC2)C1=O` (stereo not shown), the “hERG current change (%, negative = inhibition) at 10uM” value is 7.59%. Turning to `O=C(NC(=S)NCc1ccc(-c2nc3ccccc3s2)cc1)c1ccco1`, the “hERG current change (%, negative = inhibition) at 10uM” value was 34%. With `CCOC(=O)c1c(C)n(-c2ccccc2)c2ccc(OCCN(C)C)cc12` the figure was -10.6%; with `CCN(CC(=O)NCCCN1CCOCC1)S(=O)(=O)c1cc(Cl)ccc1Cl`, 6.16%; with `CCOC(=O)N1CCN(CC(=O)Nc2ccc(F)c(F)c2)CC1`, -62.4%.

For `CCOC(=O)c1ccc(NC(=O)COc2cc3oc(=O)c(CC(C)O)c(C)c3cc2Cl)cc1` (stereo not shown), the “hERG current change (%, negative = inhibition) at 10uM” value is recorded as 13.7%. The same measure for `CC(=O)N1c2ccc(S(=O)(=O)N3CCCC3C(=O)NCc3ccc(Cl)cc3)cc2CC1C` (stereo not shown): -62.9%; for `CC1CC(C)CN(CC(O)COCCOc2ccc(Br)cc2)C1.Cl` (stereo not shown): -71.6%. For the molecule `Cc1ccc(C(=O)C2CCN(S(=O)(=O)c3c(C)noc3C)CC2)cc1`, the “hERG current change (%, negative = inhibition) at 10uM” value was -67.3%. As to `Cc1ccc(Oc2ncccc2/C=N/OCc2ccc(Cl)cc2Cl)cc1`, the “hERG current change (%, negative = inhibition) at 10uM” value was 14.7%. With `CSc1ccc(CN(C)CC(=O)NCc2ccc(F)cc2)cc1` the figure was -70.1%; with `Nc1cccc(NP(=O)(c2ccccc2)c2ccccc2)c1`, 11.7%. Regarding `CC(C)(CNC(=O)c1ccc(-c2ccccc2Cl)o1)N1CCOCC1`, the “hERG current change (%, negative = inhibition) at 10uM” value was -39.9%. Regarding `Cc1nn(Cc2ccc(Cl)cc2)c(Cl)c1/C=N/NC(=O)c1cccnc1`, the “hERG current change (%, negative = inhibition) at 10uM” value came out at -45.2%. As for `O=C(COC(=O)c1cccc(S(=O)(=O)N2CCOCC2)c1)Nc1ncc(Cl)cc1Cl`, the “hERG current change (%, negative = inhibition) at 10uM” value is reported as -13.4%. The same measure for `c1ccc(-c2nnc(C(c3ccccc3)c3ccccc3)o2)cc1`: 6.86%; for `O=C(O)c1cccc(Nc2c3ccccc3nc3ccccc23)c1`: 19.7%; for `Cc1ccc(NC(=O)c2cnccn2)cc1`: 15.8%. On to `O=C(Nc1ccc(-n2cnnn2)cc1)C1CCCN1C(=O)Nc1ccc(Br)cc1` (stereo not shown), for which the “hERG current change (%, negative = inhibition) at 10uM” value was -79.9%. Regarding `COc1ccccc1NC(=S)N1CCC(C(=O)c2ccc(F)cc2)CC1`, the “hERG current change (%, negative = inhibition) at 10uM” value is listed as -22.7%. With `CC(C)c1ccc(/C=N/NC(=O)c2cccc(S(=O)(=O)N3CCOCC3)c2)cc1`, the “hERG current change (%, negative = inhibition) at 10uM” value is given as 10.1%. `CN1CCN(c2ccc(NC(=O)c3ccc(Br)o3)cc2)CC1`: the “hERG current change (%, negative = inhibition) at 10uM” value stood at -16.2%. `CC1CCN(C(=O)c2ccc3c(c2)NC(=O)/C(=C/c2ccccc2)S3)CC1`: the “hERG current change (%, negative = inhibition) at 10uM” value came out at 11%. `CN1CCN(CCC(=O)Nc2ccccc2)CC1`: the “hERG current change (%, negative = inhibition) at 10uM” value worked out at -5.19%.

As for `Cc1c(NC(=O)C(C)OC(=O)c2cc(Cl)ccc2O)c(=O)n(-c2ccccc2)n1C` (stereo not shown), the “hERG current change (%, negative = inhibition) at 10uM” value is 15.3%.

As for `CC(CN1C(C)CCCC1C)OC(=O)c1cccc(F)c1.Cl` (stereo not shown), the “hERG current change (%, negative = inhibition) at 10uM” value came to -13%. As for `Cc1[nH]c2ccccc2c1/C=N\NC(=O)c1ccco1`, the “hERG current change (%, negative = inhibition) at 10uM” value was 11.1%. With `Cc1cccc(Nc2nc(N)nc(CN3CCN(c4ccc(F)cc4)CC3)n2)c1` the figure was -73.3%; with `CS(=O)(=O)N(CC(=O)NCc1ccc(Cl)cc1)C1CCCCC1`, -26.1%.

Regarding `Cc1ccc(S(=O)(=O)NCCC(=O)NNC(=O)COc2ccccc2Cl)cc1C`, the “hERG current change (%, negative = inhibition) at 10uM” value is -1.77%. The same measure for `COC(=O)CSc1nnc(SCc2ccc(Cl)cc2)s1`: -0.477%; for `CN1CCN(S(=O)(=O)c2ccc(N(C)CC(=O)Nc3ccc(F)cc3)nc2)CC1`: -4.31%; for `CCCCN(CCCNC(=O)c1ccc(CS(=O)(=O)c2c(Cl)cccc2Cl)o1)Cc1ccccc1`: -66.1%. As for `COc1ccc(NC(=S)N2CCC(N(C)CCN3CCOCC3)CC2)cc1Cl`, the “hERG current change (%, negative = inhibition) at 10uM” value is given as -26.8%. In the case of `CC1(c2ccc(OC(F)F)cc2)NC(=O)N(CC(=O)Nc2ccc3c(c2)OCO3)C1=O` (stereo not shown), the “hERG current change (%, negative = inhibition) at 10uM” value turned out to be -36.5%. `CCOC(=O)c1ccc([N+](=O)[O-])cc1NC(C)=O`: the “hERG current change (%, negative = inhibition) at 10uM” value was determined as 3.85%. Turning to `Cc1cccc(N2CN=c3s/c(=C\c4ccccn4)c(=O)n3C2)c1`, the “hERG current change (%, negative = inhibition) at 10uM” value is on record as -1.21%. In the case of `Cc1nn(C)cc1C(C)NC(=O)c1cc(COc2cccc3cnccc23)on1` (stereo not shown), the “hERG current change (%, negative = inhibition) at 10uM” value was 13.9%. For `CCOc1ccccc1N1CCN(C(=O)COc2ccc3c(C)cc(=O)oc3c2)CC1`, the “hERG current change (%, negative = inhibition) at 10uM” value is recorded as -6.28%. With `CCc1ccccc1NC(=O)CNC(=O)CSC(=S)N1CCCC1`, the “hERG current change (%, negative = inhibition) at 10uM” value is listed as -3.17%. As for `COc1ccc(C(=O)N=c2sc3c(C)ccc(OC)c3n2C)cc1OC`, the “hERG current change (%, negative = inhibition) at 10uM” value was 7.38%.

Take `COC(=O)c1[nH]c2ccc(Cl)cc2c1NC(=O)CCN1CCOCC1`: the “hERG current change (%, negative = inhibition) at 10uM” value was 2.71%.
